Laboratory results as given in PubChem BioAssay (Tox21).
Results filed as inconclusive are left out. Active and inactive are the calls of the source. Unless noted, the call rests on the fitted dose curve; in most records, active means well fitted curve in the direction sought with a large enough effect in the repeat runs; inconclusive means weak or mixed curves; inactive means no such curve, though single readings can be large; an effect the other way counts as inactive or inconclusive.

How the values were obtained:
[1] = qHTS assay for small molecules that induce genotoxicity in human embryonic kidney cells expressing luciferase-tagged ATAD5 (AID 651632); further: nearly all actives have a fitted effect of over 15% in size
Outline: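 Genotoxicity read-out via ATAD5-luciferase: HEK293T cells, 16 hr compound incubation at 37C, Amplite detection.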

[2] = qHTS assay for small molecule agonists of the p53 signaling pathway - cell viability (AID 651633; calls by dose curve;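 further: p53RE-bla HCT reporter cells with a stable beta-lactamase p53 reporter; series mostly up to about 83 µM; nearly all actives have a fitted effect of over 30% in size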)
Outline: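 Viability counter-read: CellTiter-Glo luminescence (30 min, room temperature) in the same p53RE-bla plates. These plates had been exposed to compounds for 16 h at 37 C.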

[3] = qHTS assay for small molecules that induce genotoxicity in human embryonic kidney cells expressing luciferase-tagged ATAD5 - cell viability (AID 651634; calls by dose curve; further: nearly all actives have a fitted effect of over 25% in size)
Outline: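 Live-cell protease activity (CellTiter-Fluor, fluorescence) indicates viability. HEK293T cells with luciferase-tagged ATAD5; 15.5 hr compound treatment at 37C.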

[4] = qHTS assay for small molecule disruptors of the mitochondrial membrane potential - cell viability (AID 720634; calls by dose curve;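 further: human HepG2 liver cancer cells; series mostly up to about 83 µM; nearly all actives have a fitted effect of over 20% in size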)
Outline: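 Human hepatoma HepG2 cells were treated for 1 hr with test chemicals, then given m-MPI dye and CellTiter-Glo. Cell viability reflects luminescence proportional to cellular ATP.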

[5] = qHTS assay for small molecule disruptors of the mitochondrial membrane potential (AID 720635); further: potency means the concentration at half of the fitted maximal effect
Outline: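 Mitochondrial membrane potential tracked with Mito-MPS dye, red aggregates (ex 540/em 590 nm) against green monomers (ex 490/em 535 nm). Compound treatment 1 hr at 37C, dye 30 min in HepG2.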

[6] = qHTS assay to test for compound auto fluorescence at 590 nm (red) in HepG2 cells (AID 720674)
Outline: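 We screened compounds on adherent HepG2 cells, incubating them for an hour at 37 C in 5% CO2 before reading emission at 590 nm under 540 nm excitation; values reflect equivalence to Rose Bengal sodium fluorescence.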

[7] = qHTS assay to test for compound auto fluorescence at 535 nm (green) in HepG2 cells (AID 720675)
[8] = qHTS assay to test for compound auto fluorescence at 460 nm (blue) in HEK293 cells (AID 720678)
Outline: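 Cells were seeded and left to adhere for 4-5 hr at 37C. Compounds were then pin-transferred. After an overnight incubation at 37C under 5% CO2, intrinsic fluorescence at 405/460 nm was measured and referenced to triamterene.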

[9] = qHTS assay to test for compound auto fluorescence at 590 nm (red) in HEK293 cells (AID 720679)
Outline: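 Each well held 2,000 HEK293 cells in medium containing 10% dialyzed FBS. Following 4-5 hr attachment at 37C, 23 nL test compound or DMSO was added; plates sat overnight, and red fluorescence (540/590nm) was recorded.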

[10] = qHTS assay to test for compound auto fluorescence at 535 nm (green) in HEK293 cells (AID 720680)
[11] = qHTS assay to test for compound auto fluorescence at 460 nm (blue) in HEK293 cell free culture (AID 720681)
Outline: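 Blue fluorescence (Ex 405/Em 460 nm, triamterene-equivalent) was read immediately after pin transfer of compound or DMSO into medium (DMEM, 10% FBS) without cells.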

[12] = qHTS assay to test for compound auto fluorescence at 535 nm (green) in HEK293 cell free culture (AID 720682)
Outline: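 Each library compound, or DMSO control, is added by pintool to medium alone, comprising DMEM and 10% FBS. Emission at 535 nm following 485 nm excitation is quantified against fluorescein.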

[13] = qHTS assay to test for compound auto fluorescence at 590 nm (red) in HEK293 cell free culture (AID 720683)
Outline: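 Red-channel autofluorescence of compounds in culture medium (DMEM, 10% FBS), no cells, measured at 540/590 nm. Rose Bengal sodium is the reference fluorophore for equivalence.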

[14] = qHTS assay to test for compound auto fluorescence at 590 nm (red) in HepG2 cell free culture (AID 720684)
Outline: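 Steps: dispense MEM/10% FBS medium, no cells; pin compound or DMSO vehicle; read red channel, Ex/Em 540/590 nm. Output given as Rose Bengal sodium equivalents.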

[15] = qHTS assay to test for compound auto fluorescence at 460 nm (blue) in HepG2 cell free culture (AID 720685)
Outline: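 Compound (23 nL) or DMSO pinned into cell-free MEM with 10% FBS; blue fluorescence read at 405/460 nm excitation/emission, expressed as auto-fluorescence equivalency to triamterene.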

[16] = qHTS assay to test for compound auto fluorescence at 535 nm (green) in HepG2 cell free culture (AID 720686)
[17] = qHTS assay to test for compound auto fluorescence at 460 nm (blue) in HepG2 cells (AID 720687)
Outline: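 Blue-channel autofluorescence (Ex/Em 405/460 nm, triamterene-equivalent) was measured after 1 hr compound exposure at 37 C, 5% CO2. Cells were HepG2, plated overnight at 37 C in MEM plus 10% FBS.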

[18] = target: Glucocorticoid receptor (Homo sapiens) (UniProt P04150); experiment: qHTS assay to identify small molecule agonists of the glucocorticoid receptor (GR) signaling pathway (AID 720691; active means well fitted activation curve with a large enough effect in the signal ratio in the repeat runs, not every such curve was filed as active; the % refers to the signal ratio)
Chain of Glucocorticoid receptor (Homo sapiens) (P04150 whole entry, looked up): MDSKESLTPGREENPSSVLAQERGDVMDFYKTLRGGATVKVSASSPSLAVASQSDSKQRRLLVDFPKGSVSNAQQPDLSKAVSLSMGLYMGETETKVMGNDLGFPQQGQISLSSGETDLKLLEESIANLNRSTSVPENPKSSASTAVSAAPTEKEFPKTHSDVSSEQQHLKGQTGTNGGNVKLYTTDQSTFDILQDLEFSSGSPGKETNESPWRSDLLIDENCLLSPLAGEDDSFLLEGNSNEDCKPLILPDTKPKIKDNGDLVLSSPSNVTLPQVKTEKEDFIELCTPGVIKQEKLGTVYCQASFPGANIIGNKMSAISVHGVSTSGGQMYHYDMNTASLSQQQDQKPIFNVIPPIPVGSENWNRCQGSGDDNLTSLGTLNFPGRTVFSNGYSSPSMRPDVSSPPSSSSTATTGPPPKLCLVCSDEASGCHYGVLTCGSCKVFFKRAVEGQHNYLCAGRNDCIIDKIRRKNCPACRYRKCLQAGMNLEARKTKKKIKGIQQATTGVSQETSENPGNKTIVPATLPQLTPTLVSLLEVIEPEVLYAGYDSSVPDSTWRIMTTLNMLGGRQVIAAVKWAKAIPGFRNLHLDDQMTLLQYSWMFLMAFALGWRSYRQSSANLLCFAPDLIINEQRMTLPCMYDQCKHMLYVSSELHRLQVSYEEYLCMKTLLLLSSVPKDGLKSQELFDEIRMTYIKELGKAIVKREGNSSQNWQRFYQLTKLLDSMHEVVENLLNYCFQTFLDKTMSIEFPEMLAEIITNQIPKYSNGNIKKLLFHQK
Outline: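 Beta-lactamase reporter activity, read as fluorescence intensity, was measured in GR-bla HeLa cells exposed to compounds for 18 h at 37 C and then loaded with LiveBLAzer B/G FRET substrate for 2 h at room temperature.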

[19] = target: Glucocorticoid receptor (Homo sapiens) (UniProt P04150); experiment: qHTS assay to identify small molecule antagonists of the glucocorticoid receptor (GR) signaling pathway (AID 720692; active means well fitted inhibition curve with a large enough effect in the signal ratio in the repeat runs, not every such curve was filed as active; the % refers to the signal ratio)
Outline: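 Fluorescence from cleaved LiveBLAzer B/G FRET substrate reports GRE-driven beta-lactamase in HeLa cells; compounds are tested against 5 nM dexamethasone (final) over 18 h at 37 C, substrate incubation 2 h at room temperature.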
On the % scale 0 is the no-effect control and ±100 the full control effect.

CCC(C)C1N=C(C)C(C)S1 (stereo not drawn)
inactive: Potency [1] | Potency [2] | Potency [3] | Potency [4] | Potency [5] | outcome [6] | outcome [7] | Potency [8] | outcome [9] | outcome [10] | Potency [11] | outcome [12] | outcome [13] | outcome [14] | outcome [15] | outcome [16] | outcome [17] | Potency [18] | Potency [19]

O=Cc1ccc(Cl)c([N+](=O)[O-])c1
inactive: Potency [1] | Potency [2] | Potency [3] | Potency [4] | outcome [6] | outcome [7] | outcome [9] | outcome [10] | Potency [11] | outcome [12] | outcome [13] | outcome [14] | outcome [16] | outcome [17]

CC(O)CN (stereo not drawn)
inactive: Potency [1] | Potency [2] | Potency [3] | Potency [4] | outcome [6] | outcome [7] | outcome [9] | outcome [10] | Potency [11] | outcome [12] | outcome [13] | outcome [14] | outcome [15] | outcome [16] | outcome [17] | Potency [18] | Potency [19]

O=C(O)c1cccnc1Nc1cccc(C(F)(F)F)c1
inactive: Potency [1] | Potency [2] | Potency [3] | Potency [4] | outcome [6] | outcome [7] | Potency [8] | outcome [9] | outcome [10] | Potency [11] | outcome [12] | outcome [13] | outcome [14] | outcome [15] | outcome [16] | outcome [17] | Potency [18] | Potency [19]
active: Potency [5] 11.9 µM

SCCOCCOCCS
inactive: Potency [1] | Potency [2] | Potency [3] | Potency [4] | outcome [6] | outcome [7] | Potency [8] | outcome [9] | outcome [10] | Potency [11] | outcome [12] | outcome [13] | outcome [14] | outcome [15] | outcome [16] | outcome [17] | Potency [18] | Potency [19]

FC(F)(Cl)C(F)(Cl)Cl
inactive: Potency [1] | Potency [2] | Potency [3] | Potency [5] | outcome [6] | outcome [7] | Potency [8] | outcome [9] | outcome [10] | Potency [11] | outcome [12] | outcome [13] | outcome [14] | outcome [15] | outcome [16]

COC=O
inactive: activation [1] -1.31% [at 8.08 µM] | activity change, negative = cytotoxicity [2] 21.3% [at 8.08 µM] | activity, negative = cytotoxicity [3] 20.8% [at 8.08 µM] | activity change, negative = cytotoxicity [4] 7.15% [at 8.08 µM] | fluorescence, relative to Rose Bengal [6] 0.0697% [at 9.17 µM] | fluorescence, % of fluorescein control [7] 0.016% [at 9.17 µM] | fluorescence, % of triamterene [8] -0.185% [at 9.17 µM] | fluorescence, % of fluorescent control [9] 0.13% [at 9.17 µM] | fluorescence, % of fluorescein [10] -0.112% [at 9.17 µM] | fluorescence, % of fluorescent control [11] -0.168% [at 9.17 µM] | activity change [12] -0.0308% [at 9.17 µM] | fluorescence, % of fluorescent control [13] -0.0562% [at 9.17 µM] | fluorescence, % of Rose Bengal [14] -0.0589% [at 9.17 µM] | fluorescence, % of fluorescent control [15] -0.142% [at 9.17 µM] | fluorescence, % of fluorescein control [16] -0.0327% [at 9.17 µM] | fluorescence, % of fluorescent control [17] -0.259% [at 9.17 µM]

OCCOc1cccc(OCCO)c1
inactive: Potency [1] | Potency [2] | Potency [3] | Potency [4] | Potency [5] | outcome [6] | outcome [7] | outcome [9] | outcome [10] | Potency [11] | outcome [12] | outcome [13] | outcome [14] | outcome [15] | outcome [16] | outcome [17]

CCCN(C1CCN(C(=O)C2CCNCC2)CC1)[C@@H]1CCc2ccc(OC)cc2C1
inactive: Potency [1] | Potency [2] | Potency [3] | Potency [4] | outcome [6] | outcome [7] | outcome [9] | outcome [10] | Potency [11] | outcome [12] | outcome [13] | outcome [14] | outcome [15] | outcome [16] | outcome [17] | Potency [18] | Potency [19]

Oc1ccc(Oc2ccccc2)cc1
inactive: Potency [1] | Potency [2] | Potency [3] | Potency [4] | outcome [6] | outcome [7] | Potency [8] | outcome [9] | outcome [10] | Potency [11] | outcome [12] | outcome [13] | outcome [14] | outcome [15] | outcome [16]
active: Potency [5] 20.6 µM

CCCCCCCCC(=O)OCC(C)OC(=O)CCCCCCCC (stereo not drawn)
inactive: Potency [1] | Potency [2] | Potency [3] | Potency [4] | Potency [5] | outcome [7] | Potency [8] | outcome [9] | outcome [10] | Potency [11] | outcome [12] | outcome [13] | outcome [14] | outcome [15] | outcome [16] | outcome [17] | Potency [18]

O=C(Nc1ccccc1)c1cc([N+](=O)[O-])ccc1Cl
inactive: Potency [1] | Potency [2] | Potency [3] | Potency [4] | outcome [7] | outcome [9] | outcome [10] | Potency [11] | outcome [12] | outcome [13] | outcome [14] | outcome [15] | outcome [16]

CC(Cc1ccccc1)(NC(=O)CN)c1ccccc1 (stereo not drawn)
inactive: Potency [1] | Potency [2] | Potency [3] | outcome [6] | outcome [7] | outcome [9] | outcome [10] | Potency [11] | outcome [12] | outcome [13] | outcome [14] | outcome [15] | outcome [16] | outcome [17] | Potency [18]

CC1(C)CC(O)CC(C)(C)N1[O]
inactive: Potency [1] | Potency [2] | Potency [3] | Potency [4] | outcome [6] | outcome [7] | outcome [9] | outcome [10] | Potency [11] | outcome [12] | outcome [13] | outcome [14] | outcome [15] | outcome [16]

O=C(O)c1ccc(O)c(O)c1
inactive: Potency [1] | Potency [2] | Potency [3] | Potency [4] | outcome [6] | outcome [7] | Potency [8] | outcome [9] | outcome [10] | Potency [11] | outcome [12] | outcome [13] | outcome [14] | outcome [15] | outcome [16] | outcome [17] | Potency [19]
